# PubChem BioAssay
# Records with an inconclusive call do not appear. For some of these results: Results with a measured potency or affinity are listed apart. The source made the active and inactive calls. Cut-off read from the data, not from the text of the source, unless noted: active = inhibition above about 80%; inactive = the rest.
# Columns and labels:
# [1] = mitochondrial permeability transition inhibitors (AID 1580; call rule not given here); conditions: isolated mitochondria, permeability transition inhibition
# [2] = polyglutamine-triggered caspase-3 activation inhibitors, cell-based (AID 1583); conditions: polyglutamine-induced caspase-3 activation, cell assay; stronger effect = higher value;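 tested at 10 µM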
# [3] = suppressors of polyQ aggregation in yeast, 75Q-TubU reporter (AID 1593); conditions: Yeast 75Q polyglutamine aggregation reporter
# [4] = rescue of polyQ-huntingtin neuronal dysfunction in worms, whole organism, C. elegans mechanosensory neurons, N-terminal huntingtin (AID 1599); conditions: touch response, stronger effect = higher value
# [5] = inhibitors of mitochondrial cytochrome c release, biochemical, purified mitochondria (AID 1603); conditions: stronger effect = lower value;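 note: mouse liver mitochondria challenged with calcium chloride; signal normalized to the plate average as 100%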
# [6] = inhibitors of polyQ protein aggregation (AID 1604); conditions: polyglutamine-induced protein aggregation inhibition assay; stronger effect = higher value; tested at 2.5 µM
# [7] = protection against mutant huntingtin cytotoxicity, PC12 cells, LDH release (AID 1610); conditions: PC12 mutant huntingtin toxicity, final LDH at 4 uM, stronger effect = lower value
# [8] = enhancers of glutamate uptake in motor neurons, MN-1 cell line (AID 1612); conditions: MN-1 motor neuron cells, stronger effect = higher value;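 note: tested at 1 µM final; 0% = mean of DMSO vehicle wells on each plate; positive means more glutamate uptake than control and negative means less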
# [9] = suppressors of polyglutamine aggregation in yeast, 75Q-TubH (AID 1616); conditions: S. cerevisiae 75Q-TubH polyglutamine aggregation suppression; stronger effect = higher value
# [10] = reducers of polyQ inclusions in PC12 cells, cell-based, NGF-treated PC12, GFPQ80 (AID 1614); conditions: PC12 NGF-treated GFP-polyQ80 inclusion reduction;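 note: lower means fewer inclusions and 0 means no inclusions at all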
# [11] = circadian clock period modulators, cell-based, LOPAC library, luminescence reporter (AID 2774; call rule not given here;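 note: values are relative to mean of DMSO wells on each plate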); conditions: circadian reporter cells, at 7 µM, actives lie on both sides
# [12] = system: Hepatitis C virus NS3 helicase; test: HCV NS3 helicase inhibitors, primary screen, biochemical, fluorescence polarization, LOPAC1280 library (AID 687035; in the data active = inhibition above about 37%); conditions: Purified HCV NS3 helicase, Cy5-dT15 ssDNA binding fluorescence polarization; stronger effect = higher value; concentration not given here
# [13] = Cy5 fluorescence quenching or enhancement artefacts, artefact control for HCV NS3 helicase inhibitor project, biochemical, LOPAC1280 (AID 687037; call rule not given here); conditions: Cy5-DNA-NS3h complex fluorescence interference counterscreen
# [14] = system: Aerobactin synthetase IucA (Klebsiella pneumoniae, hypervirulent); test: IucA enzyme inhibition, biochemical, LOPAC library, absorbance readout (AID 1346212; call rule not given here;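 note: 100% = no compound wells and 0% = no enzyme wells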); conditions: IucA enzyme assay, absorbance (OD) readout; stronger effect = lower value;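 tested at 8 µM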
# [15] = phospholipid biosynthesis inhibitors in animal cells, primary screen, cell-based, LOPAC library, screen 4 (AID 1347384; call rule not given here); conditions: phospholipid biosynthesis inhibition screen, at 10 µM
# [16] = viability rescue of complex I mutant cybrids, primary screen, cell-based, galactose medium, ATP luminescence (AID 1645843;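 active = z-score of at least 1.8 in each of two replicates, scored against plate mean and spread of sample wells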;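 note: positive z means more ATP and so rescue of galactose-driven cybrid death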); conditions: complex I mutant cybrid cells, 72 h, stronger effect = higher value
# [17] = LFS_MB_P medulloblastoma growth inhibition, cell-based, chromothripsis tumors, cisplatin or BGB combos (AID 1671449); conditions: LFS_MB_P medulloblastoma cells;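 note: cells exposed for 96 hours; 0% = vehicle DMSO and 100% = killing by high DMSO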
# [18] = HDN33 neuroblastoma growth inhibition, cell-based, chromothripsis tumors, cisplatin or BGB combos (AID 1671450); conditions: HDN33 neuroblastoma cells, stronger effect = higher value;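 note: cells exposed to compound for four days; 0% = vehicle DMSO and 100% = cell killing by high DMSO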
# [19] = ICB984 medulloblastoma cell growth inhibition, synergistic combos for chromothripsis tumors, cisplatin or BGB combos (AID 1671451; call rule not given here;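 note: cells exposed for 96 hours before readout; 0% = vehicle DMSO and 100% = killing by high DMSO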); conditions: ICB984 medulloblastoma cells, drug combinations, stronger effect = higher value
# [20] = LFS_MB_1R medulloblastoma cell growth inhibition, synergistic combos for chromothripsis tumors, cisplatin or BGB combos (AID 1671452); conditions: LFS_MB_1R medulloblastoma cells, stronger effect = higher value;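 note: cells exposed for 96 hours before readout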
# [21] = HTB85 osteosarcoma cell growth inhibition, synergistic combos for chromothripsis tumors, BGB or cisplatin IC20 combos (AID 1671453); conditions: HTB85 osteosarcoma cells, drug combinations, stronger effect = higher value;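 note: cells exposed for 96 hours before readout; 0% = vehicle DMSO and 100% = high DMSO killing control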
# [22] = CRL2098 osteosarcoma cell growth inhibition, synergistic combos for chromothripsis tumors, BGB or cisplatin IC20 combos (AID 1671454); conditions: CRL2098 osteosarcoma cells, drug combinations, stronger effect = higher value;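 note: cells exposed for 96 h before readout; 0% = vehicle DMSO and 100% = killing by high DMSO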
# [23] = HD-MB03 medulloblastoma cell growth inhibition, synergistic combos for chromothripsis tumors, BGB or cisplatin IC20 combos (AID 1671455; in the data active = inhibition above about 83%;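 note: 0% = vehicle DMSO and 100% = high DMSO as cytotoxic control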); conditions: HD-MB03 medulloblastoma cells, stronger effect = higher value
# [24] = UWB1.289 ovarian carcinoma cell growth inhibition, synergistic combos for chromothripsis tumors, BGB or cisplatin combos (AID 1671456); conditions: UWB1.289 ovarian carcinoma cells, stronger effect = higher value;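 note: cells exposed to compound for four days; 0% = vehicle DMSO and 100% = killing by high DMSO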
# [25] = LFS_MB_2R medulloblastoma cell growth inhibition, synergistic combos for chromothripsis tumors, cisplatin combos (AID 1671457); conditions: LFS_MB_2R medulloblastoma cells, stronger effect = higher value;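 note: cells exposed to compound for four days before readout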
# [26] = MDA-MB-436 breast carcinoma cell growth inhibition, synergistic combos for chromothripsis tumors, BGB or cisplatin combos (AID 1671458; call rule not given here;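 note: cells exposed for 96 hours; 0% = vehicle DMSO and 100% = killing by high DMSO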); conditions: MDA-MB-436 breast carcinoma growth inhibition, drug combinations, stronger effect = higher value
# [27] = UWB1.289_BRCA1 ovarian cancer growth, cell-based, BGB or cisplatin combinations (AID 1671459); conditions: UWB1.289 BRCA1 ovarian carcinoma, drug combinations, stronger effect = higher value
# [28] = human astrocyte viability loss, single and combined drugs, cytotoxicity control for chromothriptic childhood tumor combination screen, cell-based, BGB or cisplatin IC20 combos (AID 1671460); conditions: Human astrocytes, drug combinations, stronger effect = higher value;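 note: cells exposed to compounds for 96 hours before viability readout; 0% = vehicle and 100% = killing control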
# [29] = growth inhibition of BT084 medulloblastoma cells, cell-based, ICGC_MB145, cisplatin and BGB IC40 combos (AID 1671461); conditions: drug combinations, stronger effect = higher value;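 note: cells exposed to drugs for 96 hours; 0% = vehicle DMSO and 100% = high DMSO full killing control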
# [30] = growth inhibition of RCMB18 medulloblastoma cells, cell-based, cisplatin and BGB IC40 combos (AID 1671462); conditions: stronger effect = higher value;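 note: cells exposed to compound for four days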
# [31] = growth inhibition of CRL1545 osteosarcoma cells, cell-based, cisplatin and BGB IC20 combos (AID 1671464); conditions: stronger effect = higher value;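 note: cells exposed to compound for 96 hours before readout; 0% = vehicle DMSO and 100% = high DMSO killing control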
# [32] = measured here: combination with BGB IC40, at 0.05 µM
# [33] = measured here: with BGB IC20 combination, at 0.5 µM
# [34] = measured here: with cisplatin IC20 combination, at 0.5 µM
# [35] = measured here: combination with cisplatin, at 0.5 µM
# [36] = measured here: combination with cisplatin, at 5 µM
smiles,measurement,setting,value
CO[C@@H]1C[C@@H](C[C@H]2CC[C@H](C)[C@H]([C@@H](C)C(=O)O)O2)O[C@]2(O[C@](C)([C@H]3CC[C@@](C)(C4O[C@@H](C5O[C@@](O)(CO)[C@H](C)C[C@@H]5C)C[C@@H]4C)O3)C[C@H]2C)[C@@H]1C (stereo partly specified),EC50,[1],175 nM (active)
same,inhibition,[2],49.6%
same,score,[3],0.17
same,rescue above control,[4],2.36
same,cytochrome c release ratio,[5],0.42
same,inhibition of aggregation,[6],-0.07%
same,normalised LDH release,[7],0.812
same,glutamate uptake change,[8],-43.9%
same,aggregation suppression score,[9],0.0976
CC(C)CC(NC(=O)C(Cc1ccccc1)NC(=O)CNC(=O)CNC(=O)C(N)Cc1ccc(O)cc1)C(=O)O (stereo unspecified),inhibition,[2],-1.79%
same,score,[3],1.42
same,rescue above control,[4],3.43
same,cytochrome c release ratio,[5],0.97
same,inhibition of aggregation,[6],27.9%
same,glutamate uptake change,[8],12.5%
same,inclusion score,[10],2
same,aggregation suppression score,[9],1.27
Cc1c2ccncc2c(C)c2c1[nH]c1ccccc12,period change,[11],0.09 h (inactive)
same,inhibition,[12],-3% (inactive)
same,fluorescence ratio (interference),[13],1 (inactive)
same,remaining activity,[14],81.7% (inactive)
same,outcome,[15],inactive
same,z-score,[16],-0.975 (inactive)
same,inhibition,"[17]; at 0.5 µM, stronger effect = higher value",-2.79% (inactive)
same,inhibition,"[17]; measured here: combination with BGB IC20, at 0.005 µM",-42.2%
same,inhibition,"[17]; measured here: combination with BGB IC40, at 0.005 µM",16.3%
same,inhibition,[17]; [32],-3.69%
same,inhibition,"[17]; measured here: combination with cisplatin, at 0.5 µM, stronger effect = higher value",-10.1%
same,inhibition,"[17]; measured here: combination with cisplatin, at 5 µM, stronger effect = higher value",97%
same,inhibition,"[18]; BGB combo, at 5 µM",71.9%
same,inhibition,[18]; at 0.5 µM,19.9% (inactive)
same,inhibition,"[18]; cisplatin combo, at 5 µM",81.9%
same,inhibition,[18]; [33],6.43%
same,inhibition,[18]; [34],19.1%
same,inhibition,"[18]; single agent, at 5 µM",86.5%
same,inhibition,"[19]; BGB IC20 combo, at 0.005 µM",64.1%
same,inhibition,"[19]; BGB IC40 combo, at 0.005 µM",71.1%
same,inhibition,"[19]; BGB IC40 combo, at 0.05 µM",99.2%
same,inhibition,[19]; at 0.5 µM,-7.09% (inactive)
same,inhibition,"[19]; cisplatin combo, at 0.05 µM",99.7%
same,inhibition,"[19]; cisplatin combo, at 0.5 µM",-15.1%
same,inhibition,"[19]; cisplatin combo, at 5 µM",2.54%
same,inhibition,"[19]; measured here: 5 uM single agent, at 5 µM",-6.79%
same,inhibition,[20]; at 0.5 µM,52.5% (inactive)
same,inhibition,[20]; [32],-15.3%
same,inhibition,[20]; [35],90.8%
same,inhibition,[20]; [36],99.2%
same,inhibition,[21]; at 0.5 µM,-6.03% (inactive)
same,inhibition,"[21]; measured here: with BGB IC20, at 0.5 µM",-6.83%
same,inhibition,"[21]; measured here: with BGB IC20, at 5 µM",36.4%
same,inhibition,"[21]; measured here: with cisplatin IC20, at 0.5 µM",-14.1%
same,inhibition,"[21]; measured here: with cisplatin IC20, at 5 µM",40.2%
same,inhibition,"[21]; single agent, at 5 µM",51.7%
same,inhibition,[22]; at 0.5 µM,-3.13% (inactive)
same,inhibition,"[22]; measured here: combination with BGB at IC20, at 0.5 µM",-26.6%
same,inhibition,"[22]; measured here: combination with cisplatin at IC20, at 0.5 µM",16.5%
same,inhibition,[23]; at 0.5 µM,21.3% (inactive)
same,inhibition,"[23]; measured here: combo with BGB at IC20, at 0.5 µM",32.4%
same,inhibition,"[23]; measured here: combo with cisplatin at IC20, at 0.5 µM",9.33%
same,inhibition,[24]; at 0.5 µM,18% (inactive)
same,inhibition,"[24]; measured here: inhibition with BGB combination, at 0.05 µM",-8.89%
same,inhibition,"[24]; measured here: inhibition with cisplatin combination, at 0.05 µM",-1.5%
same,inhibition,[25]; at 0.5 µM,-5.42% (inactive)
same,inhibition,[25]; [35],15.1%
same,inhibition,[25]; [36],95.3%
same,inhibition,[26]; at 0.5 µM,-9.97% (inactive)
same,inhibition,"[26]; measured here: BGB combination, at 0.5 µM",-20.5%
same,inhibition,"[26]; measured here: BGB combination, at 5 µM",24.1%
same,inhibition,"[26]; measured here: cisplatin combination, at 0.5 µM",-26.7%
same,inhibition,"[26]; measured here: cisplatin combination, at 5 µM",24.1%
same,inhibition,"[27]; BGB combination, concentration series, at 5 µM",104%
same,inhibition,[27]; at 0.5 µM,21.4% (inactive)
same,inhibition,"[27]; cisplatin combination, concentration series, at 5 µM",113%
same,inhibition,[28]; at 0.5 µM,13.8% (inactive)
same,inhibition,"[28]; measured here: combo with BGB IC20, at 0.5 µM",4.66%
same,inhibition,"[28]; measured here: combo with cisplatin IC20, at 0.5 µM",-5.08%
same,inhibition,[29]; at 0.5 µM,48.9% (inactive)
same,inhibition,"[29]; cisplatin combination, at 0.5 µM",60.2%
same,inhibition,"[29]; cisplatin combination, at 5 µM",49.9%
same,inhibition,"[29]; measured here: BGB IC40 combination 0.05 uM, at 0.05 µM",16.8%
same,inhibition,"[29]; single agent, at 5 µM",44.6%
same,inhibition,[30]; at 0.5 µM,14.6% (inactive)
same,inhibition,"[30]; cisplatin combo, at 5 µM",91.5%
same,inhibition,"[30]; measured here: BGB IC40 combination, at 0.05 µM",1.25%
same,inhibition,[30]; [35],-51.3%
same,inhibition,"[30]; single agent, at 5 µM",70.8%
same,inhibition,[31]; at 0.5 µM,-40.6% (inactive)
same,inhibition,[31]; [33],-33.3%
same,inhibition,[31]; [34],-46.6%
same,inhibition,"[31]; single agent, at 0.05 µM",-12.4%
same,inhibition,"[31]; single agent, at 5 µM",68.6%
